Compound activity from PubChem.
Most compounds without a hit are left out; they make up all but 5.8% or so of the library.
MCF10A rerep: A quantitative high throughput screen for small molecules that induce DNA re-replication in MCF 10a normal breast cells; MCF 10A DNA re-replication, Hoechst nuclear intensity, 48 h; AID 624296, 2012; Potency, µM (highest dose often 46.1 µM), for the others: at the highest dose activity, positive = re-replication, hits mostly activators; 350,000 tested, 2.9% active; note: % of control where 0% means no effect; nearly all actives have a fitted effect of over 50% in size
SW480 rerep: A quantitative high throughput screen for small molecules that induce DNA re-replication in SW480 colon adenocarcinoma cells | SW480 DNA re-replication, Hoechst DNA content imaging, 48 h | Potency, µM (doses to about 46.1 µM), without a hit: top-dose re-replication activation, hits mostly activators | 340,000 tested, 1.8% active; note: % of control where 0% means no effect; nearly all actives have a fitted effect of over 55% in size
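Readout is total intensity of Hoechst-stained nuclei, excited at 405 nm and collected at 500-530 nm. Compound treatment lasted 48 hr at 37 C in 5% CO2 before staining.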
KB-V1 cytotox: qHTS assay for MDR1-selective chemotherapeutics: Primary screen using the drug-selected MDR subline cells KB-V1; KB-V1 MDR cells viability, CellTiter-Glo, 72 h; Potency, µM (highest dose often 46.1 µM), most hits filed as cytotoxic; 400,000 tested, 3.4% active; AID 1347076, 2019; note: % is set by controls: 0 for no effect and ±100 for the full control effect; nearly all actives have a fitted effect of over 60% in size
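Cytotoxicity via CellTiter-Glo luminescence after 72 h compound exposure at 37 degrees C. Cells: drug-selected KB-V1 line, DMEM phenol-red free plus 10% FBS. Compounds tested at multiple concentrations; normalized data fitted to concentration-effect curves.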
12-LOX inh: Primary qHTS assay for inhibitors of human arachidonate 12S-lipoxygenase (ALOX12): Round 2. Potency, µM (doses to about 108 µM), without a hit: at the top dose activity change, negative = inhibition, most hits filed as inhibitors. Polyunsaturated fatty acid lipoxygenase ALOX12 (Homo sapiens), P18054. 580,000 tested, 1.1% active. purified 12hLO, xylenol orange hydroperoxide absorbance; note: % is set by controls: 0 for no effect and ±100 for the full control effect
Target sequence (P18054 whole entry, looked up): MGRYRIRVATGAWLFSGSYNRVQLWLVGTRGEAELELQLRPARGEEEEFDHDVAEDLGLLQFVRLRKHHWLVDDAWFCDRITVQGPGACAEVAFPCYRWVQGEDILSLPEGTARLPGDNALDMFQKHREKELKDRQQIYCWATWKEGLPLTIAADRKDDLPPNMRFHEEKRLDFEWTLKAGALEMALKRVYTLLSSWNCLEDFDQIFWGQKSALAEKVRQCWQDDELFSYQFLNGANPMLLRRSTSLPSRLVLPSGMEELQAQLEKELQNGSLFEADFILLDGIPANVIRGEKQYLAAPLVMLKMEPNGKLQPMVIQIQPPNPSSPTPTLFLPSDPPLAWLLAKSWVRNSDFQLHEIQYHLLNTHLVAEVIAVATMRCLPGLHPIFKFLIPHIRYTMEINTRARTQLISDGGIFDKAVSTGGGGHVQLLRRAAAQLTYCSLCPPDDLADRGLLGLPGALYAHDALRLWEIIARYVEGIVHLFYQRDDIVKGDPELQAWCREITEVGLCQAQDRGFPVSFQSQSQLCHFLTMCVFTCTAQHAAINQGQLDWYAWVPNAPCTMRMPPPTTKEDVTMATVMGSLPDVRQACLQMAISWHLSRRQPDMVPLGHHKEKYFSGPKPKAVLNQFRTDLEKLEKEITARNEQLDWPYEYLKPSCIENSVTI
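Hydroperoxide product was detected by ferrous iron/xylenol orange as the 573 to 405 nm absorbance ratio. Arachidonic acid at 40 uM (final) was turned over for 30 min at room temperature by 150 nM human 12hLO, pH 7.0 Hepes buffer, after 15 min compound preincubation.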
KB-3-1 tox: qHTS assay for MDR1-selective chemotherapeutics: Primary screen using the parental adenocarcinoma cell KB-3-1; KB-3-1 viability, CellTiter-Glo ATP luminescence, 72 h; Potency, µM (top dose mostly 46.1 µM), actives largely listed as cytotoxic; 400,000 tested, 1.4% active; AID 1347075, 2019; note: % is set by controls: 0 for no effect and ±100 for the full control effect; nearly all actives have a fitted effect of over 60% in size
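KB-3-1 parental drug-naive adenocarcinoma cells in DMEM/10% FBS, incubated 72 h at 37 C with pin-transferred compounds across a concentration series. Viability by CellTiter-Glo luminescence; concentration-response curves fitted after normalization.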
PINK1 expr mod: A Quantitative High throughput Screen to Identify Chemical Modulators of PINK1 Expression. PINK1 immunofluorescence, high-content cytometry, 24 h. Potency, µM (doses to about 76.6 µM), for inactives: at the top dose activation (PINK1 increase), usual class: activators. 410,000 tested, 0.2% active; active = well fitted activation curve with a large enough effect; inconclusive = small, poorly fitted or top-dose-only effect; cell line not stated here; note: % of control where 0% means no effect; nearly all actives have a fitted effect of over 65% in size
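Cells are seeded, rested 12 hours, then given compound at five concentrations or DMSO for 24 hours. After fixation, blocking and antibody staining, PINK1 amount and mitochondrial localization are scored; CCCP serves as control.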
An asterisk follows results filed as active; ! = a repeat was not active; [ ] = dose if it differs, or a comment. Unless noted, calls come from the whole dose curve; as a rule, active = well fitted curve in the direction sought with a large enough effect; inconclusive = small, poorly fitted or top-dose-only effect, or another doubt; inactive = no such curve, though single readings can be large; an effect the other way counts as inactive or inconclusive. Potency is the fitted concentration of half-maximal effect.

Screening Nc1[nH]c(N=NC(=O)c2ccccc2O)c2ccccc12 returned MCF10A rerep inconclusive, SW480 rerep inconclusive, KB-V1 cytotox 21µM*, 12-LOX inh 15%, KB-3-1 tox inconclusive and PINK1 expr mod -1%.
For O=C(Cn1c2c(c(=O)n1Cc1ccccc1)CCN(Cc1ccccc1)C2)N1CCC(c2ccccc2)CC1 the results were 12-LOX inh 9%.
Cc1[nH]n(-c2ccccc2)c(=O)c1/C=N/NC(=O)c1ccccc1F was read as MCF10A rerep inconclusive, SW480 rerep 2.3µM*, KB-V1 cytotox inactive, 12-LOX inh 0%, KB-3-1 tox inconclusive and PINK1 expr mod -1%.
Cc1ccc(/C=C2/CNC/C(=C/c3ccc(C)cc3)C2=O)cc1 was read as MCF10A rerep inconclusive, SW480 rerep 4.6µM*, KB-V1 cytotox 4.1µM*, 12-LOX inh -20%, KB-3-1 tox 3.3µM* and PINK1 expr mod 0%.
For Cc1[nH]n2c(=O)cc(C(C)(C)C)nc2c1-c1ccccc1 the results were MCF10A rerep inconclusive, SW480 rerep inconclusive, KB-V1 cytotox inconclusive, 12-LOX inh -1%, KB-3-1 tox 7.3µM* and PINK1 expr mod -1%.
`CCN(CC)S(=O)(=O)c1cc(C(=O)Nc2ncn(Cc3ccccc3C)n2)c(Cl)cc1Cl` gave 12-LOX inh 53%.
For COc1ccc(CCNC(=O)C(=O)NCC2OCCN2S(=O)(=O)c2ccc(Br)cc2)cc1OC (stereo unspecified) the results were MCF10A rerep 7%, SW480 rerep 2%, KB-V1 cytotox inactive, 12-LOX inh 18%, KB-3-1 tox inactive and PINK1 expr mod -1%.
For O=C(CC1SCCNC1=O)Nc1cc(Cl)ccc1Cl (stereo unspecified) the results were 12-LOX inh -29%.
Screening CCn1c(SCC(=O)Nc2cc3c(cc2C(C)=O)OCO3)nnc1C1CC1 returned 12-LOX inh -1%.
COc1cccc(/C=C/C(=O)Oc2ccc(Br)cc2)c1 was read as 12-LOX inh -23%.
`Cc1ccc(C(=O)NCCn2c(C)cc3ccccc32)cc1[N+](=O)[O-]` gave 12-LOX inh -4%.
For Cc1cccc2c1Sc1ccc(Cl)cc1CC2N1CCNCC1 (stereo unspecified) the results were MCF10A rerep 12µM*, SW480 rerep 29%, KB-V1 cytotox inconclusive, KB-3-1 tox inconclusive and PINK1 expr mod -1%.
Screening Cc1nn(-c2ccccc2)c(C)c1Cc1ccc(O)cc1 returned MCF10A rerep 2%, SW480 rerep -6%, KB-V1 cytotox inactive, KB-3-1 tox inactive and PINK1 expr mod 2%.
Fc1ccc2nc(CO[C@H]3CN(Cc4ccc5ccccc5n4)C[C@H]3F)[nH]c2c1 was read as 12-LOX inh 117%[176 µM].
`COc1cc(NC(=O)c2cc(-c3cccc(O)c3)on2)cc(OC)c1OC` gave MCF10A rerep 13%, SW480 rerep -3%, KB-V1 cytotox inactive, 12-LOX inh 6%, KB-3-1 tox 12µM* and PINK1 expr mod 4%.
Screening CCc1cccc2c(C(C)=O)cn(CC(=O)NC3CC3)c12 returned 12-LOX inh 32µM*.
Screening COc1ccc(CC(=O)Nc2c3c(nn2-c2cccc(Cl)c2)CS(=O)(=O)C3)cc1 returned MCF10A rerep 23%, SW480 rerep -4%, KB-V1 cytotox 16µM*, 12-LOX inh inconclusive, KB-3-1 tox inactive and PINK1 expr mod 0%[38.3 µM].
For COc1ccccc1NC(=O)C(=O)NCC1CCCN1S(=O)(=O)c1cccs1 (stereo unspecified) the results were MCF10A rerep 12%, SW480 rerep -2%, KB-V1 cytotox 4.6µM*, 12-LOX inh 23%, KB-3-1 tox inactive and PINK1 expr mod -2%.
`Cc1ccc(S(=O)(=O)N(CC(=O)N/N=C/c2cccc(Cl)c2)c2cccc3cccnc23)cc1` gave MCF10A rerep inconclusive, SW480 rerep 16µM*, KB-V1 cytotox inconclusive, 12-LOX inh 15%, KB-3-1 tox inconclusive and PINK1 expr mod 4%.
COc1cccc(CN2CCC(Cc3ncc(C)n3Cc3ccccc3)C2)c1 (stereo unspecified) was read as 12-LOX inh 81%.
Screening O=C(CCCc1c[nH]c2ccccc12)NCC(=O)N1CCCCCNC(=O)CC1c1ccccc1 (stereo unspecified) returned 12-LOX inh 1%.
O=C1CC(NNc2ccccc2)C(=O)N1c1ccc(N2CCCCC2)cc1 (stereo unspecified) was read as MCF10A rerep -48%, SW480 rerep inconclusive, KB-V1 cytotox inactive, 12-LOX inh 6.3µM*, KB-3-1 tox inactive and PINK1 expr mod 8%.
Cc1ccc(S(=O)(=O)N(C)c2ccc(OCC(=O)Nc3nc4c(ccc5ccccc54)s3)cc2)cc1 was read as MCF10A rerep 1%, SW480 rerep -47%, KB-V1 cytotox 4.1µM*, 12-LOX inh -22%, KB-3-1 tox inactive and PINK1 expr mod 0%.
Screening COC(=O)CCNC(=O)c1cc(-c2cccs2)nc2ccccc12 returned 12-LOX inh -3%.
Screening CCN(c1cccc(C(F)(F)F)c1)S(=O)(=O)c1ccc2c(c1)CCN2C(=O)C1CC1 returned MCF10A rerep 27%, SW480 rerep -1%, KB-V1 cytotox inconclusive, 12-LOX inh 33%, KB-3-1 tox 11µM* and PINK1 expr mod 2%.
CNC(=O)NC(=O)C(C)OC(=O)c1c2c(nc3ccccc13)/C(=C/c1cccs1)CC2 (stereo unspecified) was read as MCF10A rerep inconclusive, SW480 rerep inconclusive, KB-V1 cytotox 5.2µM*, 12-LOX inh inconclusive, KB-3-1 tox inconclusive and PINK1 expr mod 12%.
